# Assay results as given in PubChem BioAssay (NCATS).
# Inconclusive results are not listed. The source made the active and inactive calls. Calls come from the whole dose curve; as a rule, active = well fitted cell-killing curve with a large enough effect; inconclusive = small, poorly fitted or top-dose-only effect; inactive = flat fitted curve, though single readings scatter.
# Assay: qHTS of pediatric cancer cell lines to identify multiple opportunities for drug repurposing: Primary screen for U-2 OS cells (AID 1347096); note: nearly all actives have a fitted effect of over 50% in size
# Settings: U-2 OS viability, CellTiter-Glo luminescence, 48 h; series mostly up to 46 µM; activity change, negative = cytotoxic: at the top concentration
# Text: Drug repurposing or repositioning has been offered as a strategy for drug development in oncology programs. This approach has special potential for childhood cancers and other rare or orphan diseases, where the expected return on new drug development has been a disincentive to pharmaceuticals.
# In this project we exploit the poly-pharmacology of drugs to discover new indications via phenotypic screening of a panel of 19 well-characterized cell lines derived from solid tumors seen in children and adolescents. The goal is to identify approved drugs with previously unrecognized anticancer properties that has the potential to reveal new mechanisms and biological processes involved in carcinogenesis or drug resistance. We employed a titration-based paradigm (quantitative high-throughput screening or qHTS), where all compounds were tested at multiple concentrations for their effect on cell viability. Concentration-response curves (CRCs) were derived directly from the primary screen, and both potency and efficacy values were used to identify compounds with robust bioactivity profiles. We screened the NIH Chemical Genomics Center (NCGC) Pharmaceutical Collection (NPC) and Mechanism Interrogation Plate (MIPE) small molecule collections of approved and investigational compounds against these cell lines; and measured metabolically active cells after 48 hours of compound treatment as a proxy for cell viability.
# Assay Submitter: Nathalia J. Martinez, National Center for Advancing Translational Sciences, National Institutes of Health, Rockville, MD, USA; email: natalia.martinez@nih.gov
# [1] Shen, M et al. Quantitative high-throughput phenotypic screening of pediatric cancer cell lines identifies multiple opportunities for drug repurposing. Oncotarget 2017 Dec 19;9(4):4758-4772. PMID 29435139.
# The cells were obtained from University of North Carolina (UNC), Pediatric Preclinical Testing Program (PPT), and Coriell Institute (CI).
# qHTS cell viability assay:
# Cells were assayed in growth media at a density of 500-1,000 cells/well. Five microliters of cells were dispensed into 1,536-well, white, solid-bottom, TC-treated plates (Greiner Bio One) using a multidrop dispenser and incubated at 37 degrees C, 5% CO2, under a humidified atmosphere for 5 hours. Twenty-three nanoliters of compounds and controls (neutral control DMSO or positive control bortezomib at final concentration of 2.3 µM) were subsequently transferred by Kalypsys pintool. For primary screens, the MIPE collection was tested at 11-point dilutions (final concentrations range from 0.78 nM to 46 µM) and the NPC collection at 8-point dilutions (final concentrations range from 0.59 nM to 46 µM). Compounds tested in follow-up screens were assayed at 11-point dilutions. Cells were incubated for 48 hours, followed by addition of 3 µL of CellTiter-Glo (Promega). After a 15 min incubation at room temperature, samples were analyzed for luminescence intensity using a ViewLux High-throughput CCD imager equipped with clear filters.
Compound,"activity change, negative = cytotoxic",Potency
CC[C@H]1C[C@H]2[C@@H]3CCC4=CC(=O)CC[C@@H]4[C@H]3CC[C@]2(C)[C@H]1O,-17.8% (inactive),–
c1ccc2nc(N3CCNCC3)ccc2c1,-5.29% (inactive),–
CC1COC2(c3ccccc3Cl)c3cc(Cl)ccc3NC(=O)CN12 (stereo not given),-0.669% (inactive),–
NCc1cccnc1,9.61% (inactive),–
Oc1c(Br)cc(Br)cc1Br,13.4% (inactive),–
C[C@]12CC[C@H]3[C@@H](CCC4=CC(=O)CC[C@@H]43)[C@@H]1CC[C@@H]2O,1.25% (inactive),–
Cc1nc2ccccc2c(=O)n1-c1ccccc1Cl,-13.6% [at 92.7 µM] (inactive),–
O=c1[nH]c2cc(Cl)ccc2n1C1CCNCC1,8.65% (inactive),–
N#Cc1nn(-c2c(Cl)cc(C(F)(F)F)cc2Cl)c(N)c1S(=O)C(F)(F)F (stereo not given),-19.8% (inactive),–
COP(=O)(OC)OC=C(Cl)Cl,13.2% (inactive),–
CCOC(=O)c1ncn2c1CN(C)C(=O)c1c(I)cccc1-2,11.4% (inactive),–
C[N+]1(C)[C@@H]2CC[C@H]1CC(OC(=O)C(CO)c1ccccc1)C2 (stereo not given in full),4.34% (inactive),–
O=C(N[C@@H]1N=C(c2ccccc2F)c2cccc3c2N(CC3)C1=O)c1cc2ccccc2[nH]1,-5.54% (inactive),–
CCO[C@H]1O[C@@H]2OC3(C)CC[C@H]4[C@H](C)CC[C@@H]([C@H]1C)[C@@]24OO3,-7.62% (inactive),–
COc1ccc(C(=O)N2CCCC2=O)cc1,–,inactive
CC#C[C@]1(O)CC[C@H]2[C@@H]3C[C@H](C)C4=CC(=O)CC[C@]4(C)[C@H]3CC[C@@]21C,2.56% (inactive),–
COc1ccc2c(C(=O)c3ccc(Cl)cc3)c(C)n(CC(=O)O)c2c1,0.566% (inactive),–
CC1Sc2c(C(=O)O)c(=O)c3cc(F)c(N4CCNCC4)cc3n21 (stereo not given),9.13% (inactive),–
C[C@]12CC[C@H]3[C@@H](CC=C4C[C@@H](O)CC[C@@]43C)[C@@H]1CC[C@@H]2O,5.84% (inactive),–
Clc1ccc(C(OCCN2CCCCC2)c2ccccc2)cc1 (stereo not given),-19.4% (inactive),–

Compound,"activity change, negative = cytotoxic",Potency
CCN1CCCC1CNC(=O)C(O)(c1ccccc1)c1ccccc1 (stereo not given),12.7% (inactive),–
C[C@]12CC[C@H](O)CC1=CC[C@@H]1[C@@H]2CC[C@]2(C)C(=O)CC[C@@H]12,7.69% (inactive),–
COc1cc(C[C@@H](C)N)c(OC)cc1C,-10.1% [at 92.7 µM] (inactive),–
COc1cc(C[C@@H](C)N)c(OC)cc1Br,-10.8% [at 92.7 µM] (inactive),–
C[C@]12C=CC(=O)C=C1CC[C@@H]1[C@@H]2CC[C@@]2(C)[C@H]1CC[C@]2(C)O,-8.83% (inactive),–
C#C[C@]1(O)C=C[C@H]2[C@@H]3CCC4=CC(=O)CC[C@@H]4[C@H]3CC[C@@]21CC,16.8% (inactive),–
CCC(=O)C(CCN(C)C)(c1ccccc1)c1ccccc1,3.44% (inactive),–
COc1cc(CC(C)N)cc2c1OCO2 (stereo not given),-4.51% [at 92.7 µM] (inactive),–
Oc1ccc2[nH]cc(CCCCN3CC=C(c4ccccc4)CC3)c2c1,-14.8% (inactive),–
CN1C(=O)CN=C(c2ccccc2)c2cc([N+](=O)[O-])ccc21,1.74% (inactive),–
COP(=S)(OC)Oc1ccc(Sc2ccc(OP(=S)(OC)OC)cc2)cc1,8.87% (inactive),–
CCc1cc(OC)c(C[C@H](C)N)cc1OC,-17.9% [at 92.7 µM] (inactive),–
O=C(CCl)c1ccc(Cl)cc1Cl,1.79% (inactive),–
C[C@H](CN1CCOCC1)C(C(=O)N1CCCC1)(c1ccccc1)c1ccccc1,-5.5% [at 155 µM] (inactive),–
CCc1ccc(C2CCNCC2)cc1,-3.35% (inactive),–
C[C@H](N)[C@H](O)c1ccc(O)c(O)c1,2.14% (inactive),–
CC(Cc1ccc2c(c1)OCO2)NO (stereo not given),-1.1% [at 92.7 µM] (inactive),–
CCC1(c2ccccc2)CCC(=O)NC1=O (stereo not given),11.3% (inactive),–
CCC(=O)OC1(c2ccccc2)CCN(C)CC1,-2.38% [at 92.7 µM] (inactive),–
COc1ccc2[nH]cc(CCN(C(C)C)C(C)C)c2c1,2.32% [at 92.7 µM] (inactive),–
